Screens deposited in PubChem by SRMLSC.
Most compounds without a hit are left out; they make up all but 6.8% or so of the library.
A340 absorber: absorbance at 340 nm; compound absorbance at 340 nm, fold over control; fold change at 10 µM; 65,000 tested, under 10 active; AID 708;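 active = at 10 µM dose, initial 340 nm absorbance at least 2 fold that of control wells; inactive = change under 2 fold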;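 note: initial absorbance extrapolated from kinetic A340 decline of NADH oxidation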
Fluor 339 460: intrinsic fluorescence of library compounds, ex339/em460 – biochemical, MLSMR library, data from DPM-DC assay, artefact control, profiling panel; fluorescence fold increase at 10 µM; AID 709; 65,000 tested, 5.5% active; compound autofluorescence, ex339/em460 nm, NADH buffer; active compounds read high; 1 = no-compound wells, NADH background;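 active = at 10 µM, mean starting fluorescence two-fold or more over control wells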;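 note: signal is the first read of a kinetic run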
Spn DPM-DC inh: blocks S. pneumoniae diphosphomevalonate decarboxylase; purified DPM-DC, PK/LDH coupled NADH fluorescence; calls only at 10 µM; 65,000 tested, 0.49% active;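 active = the 320 compounds with the highest percent inhibition in the single-dose primary screen, excluding strongly autofluorescent ones, cut at about 32% in these data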;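 note: kinetic rate of NADH fluorescence loss reporting ADP formed by the decarboxylase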
Spn MK inh: blocks S. pneumoniae mevalonate kinase. purified MK, PK/LDH-coupled NADH absorbance 340 nm. inhibition, % at 10 µM. 65,000 tested, 0.48% active. AID 555;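 active = ranked among the strongest by inhibition in the single 10 µM screen, a fixed top-ranked set picked for dose follow-up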
NADH coupling: inhibitors of enzymes used to reach an NAD/NADH endpoint. coupled PK/LDH NADH assays, four targets. IC50, µM (doses to about 10 µM), without a hit: top-dose inhibition. 65,000 tested, 0.02% active. AID 774;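 active = single-dose screening hits from any of four coupled enzyme assays that gave an IC50 when retested across doses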;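 note: the DPM-DC format reads NADH fluorescence rather than 340 nm absorbance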
Spn PMK inh: S. pneumoniae PMK inhibition. purified PMK, PK/LDH-coupled NADH absorbance 340 nm. inhibition, % at 10 µM. 65,000 tested, 0.49% active;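 active = top-ranked compounds by inhibition in the single 10 µM screen, taking a fixed number of the strongest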;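 note: 0% = full reaction with DMSO carrier and 100% = background rate without enzyme reaction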
* marks the source's active call; other numbers are inactive results; i = inactive; x = no result given; + = active, no number; [ ] = remark or other dose.

SMILES	A340 absorber	Fluor 339 460	Spn DPM-DC inh	Spn MK inh	NADH coupling	Spn PMK inh
Nc1c(C(=O)Nc2ccc(F)cc2)sc2nc(-c3ccco3)ccc12	1.11	3.77*	x	5.0	3.0%	0.0
c1ccc(OCc2nc(-c3ccccc3)no2)cc1	1.01	1.07	i	2.0	1.0%	1.0
CCOC(=O)c1[nH]c2ccc(OC)cc2c1NS(=O)(=O)c1ccc(OC)cc1OC	1.07	1.66	i	4.0	3.0%	5.0
Cc1cc(C)n(C(=O)CNC(=O)COc2ccccc2)n1	1.04	1.13	i	12.0	7.0%	8.0
O=C1CC(c2ccccc2)CC(O)=C1C=NCC1CCCO1 (stereo not given)	1	1.11	i	25.0	21.0%	38.0*
Cc1cc(OCC(=O)N(C)C)c2c(-c3ccccc3)cc(=O)oc2c1	1.11	1.41	i	7.0	13.0%	9.0
CCCOc1ccccc1C1NC(=O)NC(C)=C1C(=O)OCCOCC (stereo not given)	0.99	1.05	i	2.0	2.0%	3.0
Cc1ccc(OCC(=O)Nc2ccc(O)c(C(=O)O)c2)cc1C	1.03	3.28*	x	9.0	8.0%	6.0
CCC(=O)N(Cc1cc2cc(OC)ccc2[nH]c1=O)c1cccc(C)c1	1.03	3*	i	5.0	11.0%	10.0
CN1c2ccccc2-c2nc3ccccc3n2C1c1ccncc1 (stereo not given)	1.05	1.91	i	5.0	5.0%	10.0
COC(=O)c1ccc(CSc2ccc3nnc(-c4cccc(F)c4)n3n2)o1	1.03	1.45	i	6.0	13.0%	15.0
Cc1cccc(-c2cc3nc4c(c(N5CCC6(CC5)OCCO6)n3n2)CCCC4)c1	1	1.52	i	14.0	5.0%	7.0
COc1ccccc1-n1c(CNC(=O)c2ccco2)nnc1SCC(=O)Nc1ccc(F)cc1	1.02	1.09	i	3.0	5.0%	12.0
Cn1nc(CC(=O)Nc2ncc(Br)s2)c2ccccc2c1=O	1.04	1.07	i	0.0	8.0%	25.0*
CC(=O)Nc1ccc2nc(-c3cccs3)[nH]c2c1	1.11	2.29*	x	2.0	5.0%	8.0
COc1ccc(NC(=O)C23CCC(C)(C(=O)C2)C3(C)C)cc1 (stereo not given)	1.01	1.03	i	12.0	3.0%	21.0
CCC(=O)Oc1ccc2c(C)cc(=O)oc2c1C	0.98	2.13*	+[fluoresces]	7.0	5.0%	12.0
O=C(c1cn(-c2ccccc2)nc1-c1ccncc1)n1nnc2ccccc21	1.09	1.56	i	4.0	4.0%	2.0
CCOC(=O)c1[nH]c2ccc(OC)cc2c1NC(=O)C(C)N1CCSCC1 (stereo not given)	1.06	3.84*	x	7.0	4.0%	0.0
CCc1c(O)nc(SCC(=O)Nc2ccccc2C)[nH]c1=O	1.03	1.04	i	5.0	2.0%	2.0
O=c1cc(O)nc(SC23CC4CC(CC(C4)C2)C3)[nH]1	0.99	1.1	i	4.0	5.0%	11.0
c1ccc(-n2nnnc2SCc2cn3cccnc3n2)cc1	1.03	5.01*	x	0.0	7.0%	13.0
NC(=O)c1cc2ccc(O)cc2oc1=NCc1ccccc1	1.03	4.64*	x	0.0	10.0%	19.0
CC(C)OC(=O)CC1=NC(=O)CS1	1.03	1.08	i	15.0	5.0%	0.0
O=C(CCn1nnc2ccccc21)Nc1nnc(-c2ccccc2F)s1	1.03	1.12	i	9.0	4.0%	4.0
SMILES	A340 absorber	Fluor 339 460	Spn DPM-DC inh	Spn MK inh	NADH coupling	Spn PMK inh
CCCOc1ccc(-c2nc(C#N)c(N3CCN(C)CC3)o2)cc1	1.1	3.87*	x	4.0	2.0%	0.0
CN1CCN(C(=O)c2cnn3c(C(F)(F)F)cc(-c4ccc5c(c4)OCO5)nc23)CC1	1.09	1.06	i	6.0	8.0%	14.0
Cc1onc(-c2ccccc2)c1C(=O)Nc1nnc(-c2ccncc2)s1	1.19	3.76*	x	6.0	8.0%	10.0
CCOC(=O)N1CCN(c2ncnc3c2oc2nc(CC(C)C)c4c(c23)CCC4)CC1	1.04	1.79	i	0.0	3.0%	0.0
CCCCN(C)C(=O)c1c[nH]c2ccc(S(=O)(=O)N3CCOCC3)cc2c1=O	1.05	2.17*	x	0.0	4.0%	8.0
Cc1cc2n(n1)C(c1ccsc1)Nc1ccccc1-2 (stereo not given)	1.04	2.35*	i	0.0	9.0%	5.0
CC(C)c1cc(C(=O)Nc2ccc3c(c2)OCO3)no1	1.04	1.04	i	3.0	2.0%	4.0
O=C(NCC(c1cccnc1)N1CCOCC1)Nc1ccccc1 (stereo not given)	0.99	1.04	i	5.0	6.0%	13.0
COc1ccc(CCn2c(N)c(S(=O)(=O)c3cccs3)c3nc4ccccc4nc32)cc1OC	1.11	1.47	+	3.0	21.0%	11.0
O=C(c1ccco1)N1CCN(c2ncnc3c(-c4ccccc4)nsc23)CC1	1.02	1.41	i	7.0	8.0%	9.0
C=CCc1c(C)nc2c(C(=O)O)cnn2c1C	1.01	1.89	i	0.0	5.0%	14.0
CCC(Oc1ccccc1)C(=O)Nc1ccc(-c2nnc(-c3ccco3)o2)cc1 (stereo not given)	1.14	2.78*	i	12.0	15.0%	3.0
O=C(Oc1ccccc1)c1c(Cl)cccc1P(=O)(O)O	1.03	1.03	i	0.0	3.0%	8.0
CCC(=O)Nc1nc2ccccc2n1Cc1ccc(C)cc1	1.03	1.11	i	0.0	0.0%	0.0
CCCc1cc(=O)oc2cc(C)c3c(C)coc3c12	1.03	2.14*	x	7.0	5.0%	2.0
CC1CCCCC1n1c(=S)[nH]c2ccccc2c1=O (stereo not given)	1.04	1.05	i	11.0	5.0%	4.0
COCCCNc1oc(-c2ccccc2OC)nc1C#N	1.06	3.91*	x	13.0	14.0%	14.0
CC(=O)Nc1ccc2c(c1)C(=O)N(C1CCCCC1)C2=O	1.04	3.84*	x	7.0	8.0%	9.0
CCC1CCCCN1C(=O)CSc1nnc(CNC(=O)COc2ccc(Cl)cc2)o1 (stereo not given)	1.01	1.03	i	0.0	9.0%	21.0
C=CCNS(=O)(=O)c1cccc2cc(C(=O)O)c(O)cc12	1.01	2.26*	i	4.0	9.0%	11.0
COC(=O)/C(=C1/Oc2cc3c(cc2S1)OCO3)C(F)(F)F	1.1	2.23*	i	8.0	11.0%	13.0
COc1ccc(C(CC(=O)O)NC(=O)OC(C)(C)C)cc1 (stereo not given)	1.03	1.02	i	2.0	1.0%	0.0
COc1ccc(CC(=O)Nc2ccc(-c3nc4cc(C)ccc4o3)c(O)c2)cc1OC	1.18	2.19*	x	0.0	2.0%	4.0
NC(=O)CCc1c[nH]c2ccccc12	1.03	1.18	i	6.0	4.0%	5.0
